Screening data (PubChem BioAssay)
A selection: hits, their analogues and other compounds. The true share with any hit is near 6.2%.
SUMO Mot1 rescue: yeast Mot1-301 growth rescue at high temperature, primary screen, SUMOylation pathway inhibitor project, S. cerevisiae, ATP luminescence, 38.5C; S. cerevisiae Mot1-301 growth rescue; percent above DMSO median, 100 means doubled; growth rescue, % at 18.8 µM; actives 1% (n = 320,000);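 active means every valid replicate shows activation above 250% relative to neutral control wells; inactive means the rest, any valid replicate at or below 250%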;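 further: OY570 slx delta 5 strain wells were the positive control but not used for scaling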
AI-2 QS modul: Vibrio harveyi AI-2 quorum sensing modulators, primary screen, JMH597 strain, luminescence/OD600 ratio; Vibrio harveyi JMH597 AI-2 luminescence/OD600 ratio, 9 h; hits give low values; strain lacks LuxN and CqsS sensors; 0 = neutral-control median; activity change, % at 7.5 µM; actives 0.4% (n = 300,000); in the data active means activity change below about -75%, passing the limit was not always enough;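 further: luminescence divided by OD600 gain over 9 h not by final OD600 alone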
NTR1 ag: agonists of human NTR1, primary screen, imaging, U2OS cells, beta-arrestin-GFP, high content; actives 0.17% (n = 330,000); Neurotensin receptor type 1 (Homo sapiens), P30989; activation, % at 20 µM; NTR1-U2OS beta-arrestin-GFP spot imaging, agonist mode;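 active means activation at or above 40% of the spot to cytoplasm intensity ratio, with at least 20 cells analyzed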;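 further: 0% = DMSO without peptide and 100% = 100 nM NTR1 peptide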
H9c2 protect: cardioprotection against H2O2-induced cell death, primary screen, uHTS, H9c2 cells, ATPLite luminescence. protection from H2O2 cell death, % at 20 µM. actives 0.63% (n = 360,000). H9c2 cardiomyocytes, H2O2 injury protection, 2 h;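 active means compounds giving at least 50% protection of heart cells from peroxide-induced death in the single-dose screen, raw or plate-pattern-corrected value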;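 further: 0% = DMSO wells with peroxide and 100% = DMSO wells without peroxide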
AHR activator: AHR activators, primary screen, cell-based, luminescence, luciferase reporter, human; Aryl hydrocarbon receptor (Homo sapiens), P35869; AHR-responsive luciferase reporter cells; activation, % at 5 µM; actives 2.5% (n = 320,000); AID 2796, 2010; in the data active means activation above about 47%;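 further: 0% = vehicle wells and 100% = reference agonist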
Target sequence (P35869 whole entry, looked up): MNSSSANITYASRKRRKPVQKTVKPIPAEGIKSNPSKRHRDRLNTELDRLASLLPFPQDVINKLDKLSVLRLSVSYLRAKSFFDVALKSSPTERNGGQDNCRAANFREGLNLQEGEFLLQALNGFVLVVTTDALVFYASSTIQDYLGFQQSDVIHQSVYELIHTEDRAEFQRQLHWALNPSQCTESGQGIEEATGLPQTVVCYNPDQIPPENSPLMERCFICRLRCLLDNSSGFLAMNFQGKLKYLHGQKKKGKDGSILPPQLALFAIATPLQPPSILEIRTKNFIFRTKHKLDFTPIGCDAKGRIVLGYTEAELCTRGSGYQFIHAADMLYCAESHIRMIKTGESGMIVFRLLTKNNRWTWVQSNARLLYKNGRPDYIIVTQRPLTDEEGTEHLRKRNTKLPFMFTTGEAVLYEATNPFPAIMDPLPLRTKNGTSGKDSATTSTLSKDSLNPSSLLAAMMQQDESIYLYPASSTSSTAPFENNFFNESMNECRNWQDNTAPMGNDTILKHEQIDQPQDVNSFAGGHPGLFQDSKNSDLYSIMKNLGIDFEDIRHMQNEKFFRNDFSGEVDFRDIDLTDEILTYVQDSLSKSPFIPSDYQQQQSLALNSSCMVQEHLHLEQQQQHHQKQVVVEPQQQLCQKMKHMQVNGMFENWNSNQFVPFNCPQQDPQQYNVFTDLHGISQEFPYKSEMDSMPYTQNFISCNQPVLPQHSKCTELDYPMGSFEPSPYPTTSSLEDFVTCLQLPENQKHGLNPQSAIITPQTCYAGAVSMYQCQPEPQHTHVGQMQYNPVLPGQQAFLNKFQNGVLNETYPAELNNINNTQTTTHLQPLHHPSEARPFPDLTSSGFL
NR3A LBD binder: binders of NR3A ligand-binding domain, primary screen, biophysical, differential scanning fluorimetry, uHTS. actives 2.5% (n = 340,000). Tm shift relative to glycine control, % at 25 µM. Glutamate receptor ionotropic, NMDA 3A (GRIN3A) ligand-binding domain. NR3A LBD differential scanning fluorimetry, Tm shift; 0% = protein alone, 100% = glycine-bound protein. AID 1259313, 2017;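 active means melting temperature shift of at least 10% of the positive control shift, at one fixed dose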
Starred values were filed as active, the others as inactive; nt = no result given.

SMILES	SUMO Mot1 rescue	AI-2 QS modul	NTR1 ag	H9c2 protect	AHR activator	NR3A LBD binder
O=C(Nc1ccc(Nc2ccccc2)cc1)Nc1ccccc1Cl	124.1	-38.8	21.9	-12.5	-4.0	17.8*
Cc1ccc(Cl)cc1NC(=O)CCC(=O)NCc1ccco1	-4.5	33.5	-0.6	1.9	0.8	1.1
COc1ccc(C(C#N)N2N=C(C)CC2c2ccccc2)cc1 (stereo unspecified)	-5.5	19.1	1.2	0.2	0.3	1.2
O=C1CCCc2oc3c(cc(NS(=O)(=O)c4ccc5c6c(cccc46)C(=O)N5)c4ccccc43)c21	-4.8	37.4	6.3	12.4	54.2*	4.3
CC1(Cc2ccccc2Cl)C(=O)Nc2c(Cl)ccc(Cl)c21 (stereo unspecified)	nt	nt	nt	-4.1	nt	nt
Cc1cc(C)n(-c2nc(-c3ccc(Cl)cc3)cs2)n1	-26.6	4.4	5.1	-1.1	60.0*	2.5
Cc1ccccc1C(=O)Nc1ccc2c(C#N)c3nc4ccccc4nc3n2c1	-6.8	19.3	-0.4	64.7*	8.6	1.1
O=[N+]([O-])c1cc(S(=O)(=O)C(F)(F)F)ccc1N1CCN(c2ccccc2)CC1	7.2	20.4	4.4	-6.3	0.1	-3.4
COc1ccccc1-n1c(=O)c(C#N)c(-c2ccc([N+](=O)[O-])cc2)c2cc(C(=O)c3cc(F)ccc3O)cnc21	55.2	17.3	1.8	6.9	2.1	-4.0
CC(C)(C)c1ccc(NC(=O)COC(=O)c2ccc(NS(=O)(=O)c3ccc(F)c(F)c3)cc2)cc1	151.5	14.7	5.5	-6.0	2.3	30.4*
Cc1noc(C)c1-c1ccc(C(=O)NCc2cccnc2)c2occc12	nt	nt	nt	-4.0	nt	nt
CCOC(=O)c1c(C)[nH]c(C)c1S(=O)(=O)N(C)CC(=O)Nc1cc(C)ccc1OC	226.8	18.7	-1.2	-3.0	55.2*	-0.8
Cc1cc2nc(-c3cccnc3SCC(=O)NCc3ccco3)[nH]c2cc1C	-18.8	51.9	1.7	-13.8	64.4*	-1.4
CC1(NC(=O)CCc2nc3sc4c(c3c(=O)[nH]2)CCCC4)CCS(=O)(=O)C1 (stereo unspecified)	-3.3	2.2	-0.8	4.1	4.1	nt
O=C1OCCC1Sc1nc2ccccc2c(=O)n1Cc1ccccc1 (stereo unspecified)	nt	18.0	2.9	-11.4	-2.3	-0.3
Cc1cc(C)n2nc(-c3ccccc3)c(-c3ccccc3)c2n1	131.0	6.6	1.2	-2.4	3.6	1.5
CCCOc1ccc(-c2nn(-c3ccccc3)cc2/C=C2\SC(N)=NC2=O)cc1C	-5.8	48.5	8.8	-5.2	9.9	16.4*
OC[C@@H]1[C@@H](c2ccc(Cl)cc2)C(c2cccc(Cl)c2)=NN1c1ccccc1	nt	nt	16.1	-25.9	nt	31.2*
Cc1noc(C)c1COC(=O)c1cc2c3ccccc3n(C)c2s1	2.0	nt	3.3	1.3	30.3	2.4
[N-]=C=C1C(=S)NC(=O)[C@H]([n+]2ccccc2)[C@H]1c1ccc(Cl)cc1	6.3	38.4	0.3	-0.2	2.3	11.8*
COc1ccc(Cl)cc1N(C(C)=O)c1nc(C)cc(C)c1C#N	20.6	4.1	-1.2	-3.9	54.2*	-0.5
O=[N+]([O-])c1ccc(NCc2ccccc2N2CCC(CO)CC2)nc1	1.2	17.6	-0.5	3.2	0.9	-0.4
CCc1nc2ccc(C(=O)N(C)CCN(C)C)cn2c1N(C)CCC(C)C	nt	nt	nt	5.9	nt	nt
Cn1ncc(Cl)c1C(=O)N1CCC(Cc2ccccc2)CC1	9.9	5.4	-0.5	-1.4	4.6	2.4
Cc1nc(-c2ccc(C(=O)Nc3ccc(F)cc3)cc2)cs1	-25.4	21.7	0.3	-17.2	-11.6	10.9*
SMILES	SUMO Mot1 rescue	AI-2 QS modul	NTR1 ag	H9c2 protect	AHR activator	NR3A LBD binder
COc1ccc(NCc2nnc(SCC(=O)Nc3nc(-c4ccccc4)cs3)n2-c2ccccc2)cc1	7.3	15.5	3.8	-10.8	5.4	11.6*
C=CCOc1ccc(C2NC(=O)c3ccccc3O2)cc1OCC (stereo unspecified)	30.2	8.5	0.5	-1.4	1.6	-4.6
CCc1noc(C)c1C(=O)Nc1nc2c(F)cc(F)cc2s1	135.8	nt	1.4	-17.4	61.0*	-0.3
CCCCN(C=O)c1c(CC)nc2c(OCc3ccc(Cl)cc3Cl)cccn12	nt	nt	nt	-7.0	nt	nt
NC(c1csc(Nc2ccc(C(F)(F)F)cn2)n1)C1CCCCC1 (stereo unspecified)	nt	nt	nt	-32.2	nt	nt
Cc1ccc(O)c(-c2cc(-c3ccccc3C)[nH]n2)c1	nt	16.5	16.9	-17.4	nt	4.5
Cc1cccc(Nc2nc(-c3ccccc3)c(C(=O)Nc3cccnc3)s2)c1	-15.9	20.6	4.8	23.0	50.8*	-0.3
COc1ccc(Cl)cc1NC(=O)CN(C)C(=O)/C=C/c1ccco1	0.1	nt	3.2	-0.6	7.9	1.8
N#Cc1cc2ccccc2nc1SCC(=O)NC1CC1	1.4	2.4	-0.9	-2.8	64.0*	-4.0
COc1cccc(C(C)(O)c2nc(-c3ccoc3)cs2)c1 (stereo unspecified)	nt	nt	nt	-2.7	nt	nt
Cc1nc2cc(NCc3ccc(Cl)cc3)ccc2n1C	1.8	1.0	1.4	-8.3	24.1	-0.8
C=C(C)c1nc(Oc2ccccc2)nc(Oc2ccccc2)n1	nt	nt	nt	-13.5	nt	-0.2
Nc1nonc1-n1nnc(C(=O)N/N=C/c2ccc(OCc3cccc(Cl)c3)cc2)c1CN1CCCCC1	12.1	32.9	3.6	-11.2	1.4	-3.8
Cc1[nH]c2ccc(C(=O)OCC(=O)NC3(C#N)CCCCC3)cc2c1C	-9.7	22.4	0.4	-5.0	2.7	-4.8
O=C(Cc1ccc([N+](=O)[O-])cc1)c1ccccc1	nt	nt	nt	-3.9	nt	1.9
CCN1CCN(c2cc(C)c3cc(NC(=S)N4CCC5(CC4)OCCO5)ccc3n2)CC1	-9.1	-7.1	2.9	3.5	5.4	0.5
O=C(Nc1ccc2c(c1)CCC2)Nc1ccccc1Cl	2.9	-0.2	2.6	-10.6	1.4	10.1*
Nc1nonc1-n1nnc(C(=O)N/N=C/c2cccc(F)c2)c1-c1ccccc1	7.8	11.4	1.2	-9.7	-4.3	7.4
CCc1nc2ccc(C(=O)NCCCn3ccnc3)cn2c1N(C)Cc1cc2ccccc2s1	nt	nt	nt	-0.4	nt	nt
COc1ccccc1NC(=O)c1ccc([N+](=O)[O-])o1	-7.5	-87.3*	3.1	nt	0.1	-1.8
O=C(Nc1nc(-c2ccccc2)cs1)c1cccs1	248.1	-1.4	-0.2	-5.9	3.9	1.3
